Measured values: PubChem BioAssay AID1159580 (chemical genetic matrix, 2015)
Screen size: about 5,500 compounds; about 2,000 (36%) were called active. Roughly 18% stayed inconclusive and do not appear here. Rule as the data show it: active = normalized growth mostly below about 0.91 (no sharp cut-off); inconclusive = no clear call, values can overlap the other calls; inactive = mostly above about 0.92. The list shows a part of the results.

Assay: chemical genetic growth profiling, strain panel (AID 1159580);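 also: tested at 20 µM; growth read once vehicle control cultures reached saturation at 30 °C; 1 = growth at the plate median or of vehicle wells; lower values mean less growth of the strain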
Conditions: growth OD

Measured: normalized growth

Cc1cc(C)cc(OCC2CNC(=O)O2)c1 (configuration not stated)
inactive: S. cerevisiae deletion strains, locus YJR075W, strain HOC1, stronger effect = lower value 1.01 | S. cerevisiae deletion strains, locus YKL009W, strain mrt4, stronger effect = lower value 1.02 | S. cerevisiae deletion strains, locus YKL068W, stronger effect = lower value 1.02 | S. cerevisiae deletion strains, locus YKL085W, strain MDH1 (second series), stronger effect = lower value 1.01 | S. cerevisiae deletion strains, locus YKL085W, strain MDH1, stronger effect = lower value 1.01 | S. cerevisiae deletion strains, locus YKL160W, strain elf1, stronger effect = lower value 0.973 | S. cerevisiae deletion strains, locus YKL190W, strain CNB1, stronger effect = lower value 1.01 | S. cerevisiae deletion strains, locus YKR001C, strain vps1, stronger effect = lower value 1.01 | S. cerevisiae deletion strains, locus YKR026C, strain gcn3, stronger effect = lower value 0.978 | S. cerevisiae deletion strains, locus YKR091W, strain srl3, stronger effect = lower value 0.985 | S. cerevisiae deletion strains, locus YLL001W, strain dnm1, stronger effect = lower value 0.976 | S. cerevisiae deletion strains, locus YLL026W, stronger effect = lower value 0.988 | S. cerevisiae deletion strains, locus YLL041C, strain sdh2, stronger effect = lower value 0.972 | S. cerevisiae deletion strains, locus YLR027C, strain aat2, stronger effect = lower value 0.985 | S. cerevisiae deletion strains, locus YLR039C, strain RIC1, stronger effect = lower value 1.04 | S. cerevisiae deletion strains, locus YLR058C, strain SHM2, stronger effect = lower value 1.01 | S. cerevisiae deletion strains, locus YLR102C, strain apc9, stronger effect = lower value 1.02 | S. cerevisiae deletion strains, locus YLR113W, strain HOG1, stronger effect = lower value 1.03 | S. cerevisiae deletion strains, locus YLR221C, strain rsa3, stronger effect = lower value 0.966 | S. cerevisiae deletion strains, locus YLR258W, strain gsy2, stronger effect = lower value 0.981 | S. cerevisiae deletion strains, locus YLR262C, strain YPT6 (second series), stronger effect = lower value 0.962 | S. cerevisiae deletion strains, locus YLR262C, strain YPT6, stronger effect = lower value 1.07 | S. cerevisiae deletion strains, locus YLR268W, strain sec22, stronger effect = lower value 1.01 | S. cerevisiae deletion strains, locus YLR320W, strain mms22, stronger effect = lower value 0.978 | S. cerevisiae deletion strains, locus YLR330W, strain CHS5, stronger effect = lower value 1.01 | S. cerevisiae deletion strains, locus YLR342W, strain FKS1 (second series), stronger effect = lower value 1.02 | S. cerevisiae deletion strains, locus YLR342W, strain FKS1, stronger effect = lower value 0.982 | S. cerevisiae deletion strains, locus YLR357W, strain rsc2, stronger effect = lower value 1.01 | S. cerevisiae deletion strains, locus YLR370C, strain arc18, stronger effect = lower value 0.963 | S. cerevisiae deletion strains, locus YLR371W, strain rom2, stronger effect = lower value 1.02 | S. cerevisiae deletion strains, locus YLR384C, strain iki3, stronger effect = lower value 0.973 | S. cerevisiae deletion strains, locus YLR418C, strain cdc73, stronger effect = lower value 1.02 | S. cerevisiae deletion strains, locus YML016C, strain PPZ1, stronger effect = lower value 1.01 | S. cerevisiae deletion strains, locus YML032C, strain rad52, stronger effect = lower value 1.02 | S. cerevisiae deletion strains, locus YML120C, strain ndi1, stronger effect = lower value 0.984 | S. cerevisiae deletion strains, locus YML124C, strain tub3, stronger effect = lower value 1 | S. cerevisiae deletion strains, locus YMR058W, strain fet3, stronger effect = lower value 0.95 | S. cerevisiae deletion strains, locus YMR078C, strain ctf18, stronger effect = lower value 1.02 | S. cerevisiae deletion strains, locus YMR125W, strain sto1, stronger effect = lower value 0.979 | S. cerevisiae deletion strains, locus YMR129W, stronger effect = lower value 0.984 | S. cerevisiae deletion strains, locus YMR205C, strain PFK2, stronger effect = lower value 0.97 | S. cerevisiae deletion strains, locus YMR223W, strain ubp8, stronger effect = lower value 1.02 | S. cerevisiae deletion strains, locus YMR231W, strain pep5, stronger effect = lower value 0.964 | S. cerevisiae deletion strains, locus YMR263W, strain SAP30, stronger effect = lower value 1.01 | S. cerevisiae deletion strains, locus YMR307W, strain GAS1, stronger effect = lower value 1.03 | S. cerevisiae deletion strains, locus YNL067W, strain RPL9B, stronger effect = lower value 1.02 | S. cerevisiae deletion strains, locus YNL071W, strain lat1, stronger effect = lower value 0.983 | S. cerevisiae deletion strains, locus YNL128W, strain TEP1, stronger effect = lower value 1.01 | S. cerevisiae deletion strains, locus YNL153C, strain GIM3, stronger effect = lower value 1 | S. cerevisiae deletion strains, locus YNL183C, strain NPR1, stronger effect = lower value 0.98 | S. cerevisiae deletion strains, locus YNL209W, strain ssb2, stronger effect = lower value 0.969 | S. cerevisiae deletion strains, locus YNL233W, strain BNI4, stronger effect = lower value 1 | S. cerevisiae deletion strains, locus YNL248C, strain rpa49, stronger effect = lower value 0.976 | S. cerevisiae deletion strains, locus YNL250W, strain rad50, stronger effect = lower value 1.02 | S. cerevisiae deletion strains, locus YNL271C, strain bni1, stronger effect = lower value 1.02 | S. cerevisiae deletion strains, locus YNL298W, strain CLA4, stronger effect = lower value 1.02 | S. cerevisiae deletion strains, locus YNL307C, strain MCK1, stronger effect = lower value 1.01 | S. cerevisiae deletion strains, locus YNL322C, strain KRE1 (second series), stronger effect = lower value 0.975 | S. cerevisiae deletion strains, locus YNL322C, strain KRE1, stronger effect = lower value 1.01 | S. cerevisiae deletion strains, locus YNR049C, strain mso1, stronger effect = lower value 0.983 | S. cerevisiae deletion strains, locus YNR052C, strain pop2, stronger effect = lower value 1.02 | S. cerevisiae deletion strains, locus YOL006C, strain TOP1, stronger effect = lower value 1.03 | S. cerevisiae deletion strains, locus YOL012C, strain htz1 1.42 | S. cerevisiae deletion strains, locus YOL147C, strain pex11, stronger effect = lower value 1.01 | S. cerevisiae deletion strains, locus YOR001W, strain rrp6, stronger effect = lower value 0.984 | S. cerevisiae deletion strains, locus YOR061W, strain CKA2, stronger effect = lower value 1.01 | S. cerevisiae deletion strains, locus YOR069W, strain VPS5, stronger effect = lower value 1.02 | S. cerevisiae deletion strains, locus YOR070C, strain gyp1, stronger effect = lower value 0.969 | S. cerevisiae deletion strains, locus YOR080W, strain dia2, stronger effect = lower value 0.991 | S. cerevisiae deletion strains, locus YOR083W, strain WHI5, stronger effect = lower value 0.986 | S. cerevisiae deletion strains, locus YOR106W, strain vam3, stronger effect = lower value 0.978 | S. cerevisiae deletion strains, locus YOR136W, strain idh2, stronger effect = lower value 1.01 | S. cerevisiae deletion strains, locus YOR144C, strain elg1, stronger effect = lower value 1.01 | S. cerevisiae deletion strains, locus YOR184W, strain ser1, stronger effect = lower value 1.03 | S. cerevisiae deletion strains, locus YOR231W, strain MKK1, stronger effect = lower value 1.05 | S. cerevisiae deletion strains, locus YOR265W, strain rbl2, stronger effect = lower value 0.975 | S. cerevisiae deletion strains, locus YOR270C, strain vph1, stronger effect = lower value 0.939 | S. cerevisiae deletion strains, locus YOR290C, strain snf2, stronger effect = lower value 0.982 | S. cerevisiae deletion strains, locus YOR316C, strain cot1, stronger effect = lower value 1.02 | S. cerevisiae deletion strains, locus YPL051W, strain arl3, stronger effect = lower value 0.979 | S. cerevisiae deletion strains, locus YPL055C, strain LGE1, stronger effect = lower value 1.02 | S. cerevisiae deletion strains, locus YPL078C, strain atp4, stronger effect = lower value 0.973 | S. cerevisiae deletion strains, locus YPL106C, strain sse1, stronger effect = lower value 0.969 | S. cerevisiae deletion strains, locus YPL240C, strain hsp82, stronger effect = lower value 0.979 | S. cerevisiae deletion strains, locus YPL241C, strain CIN2, stronger effect = lower value 1.01 | S. cerevisiae deletion strains, locus YPL256C, strain CLN2, stronger effect = lower value 1.1 | S. cerevisiae deletion strains, locus YPR119W, strain clb2, stronger effect = lower value 1.01 | S. cerevisiae deletion strains, locus YPR141C, strain kar3, stronger effect = lower value 1.02 | S. cerevisiae deletion strains, locus YPR163C, strain tif3, stronger effect = lower value 1.01 | S. cerevisiae deletion strains, locus YPR167C, strain met16, stronger effect = lower value 1.01 | S. cerevisiae deletion strains, strain wtn01, stronger effect = lower value 1.01 | S. cerevisiae strains, strain wild type, stronger effect = lower value 1.01
